High-throughput results as filed in PubChem BioAssay.
SUMO Mot1 rescue: yeast Mot1-301 growth rescue at high temperature, primary screen, SUMOylation pathway inhibitor project, S. cerevisiae, ATP luminescence, 38.5C; S. cerevisiae Mot1-301 growth rescue; percent above DMSO median, 100 means doubled; growth rescue, % at 18.8 µM; actives 1% (n = 320,000); AID 2716, 2010;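 active = every valid replicate shows activation above 250% relative to neutral control wells; inactive = the rest, any valid replicate at or below 250%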;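 also: OY570 slx delta 5 strain wells were the positive control but not used for scaling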
MsrA inh: bovine MsrA enzyme inhibitors, primary screen, biochemical, absorbance, HTS. Methionine sulfoxide reductase A (Bos taurus). purified bovine MsrA, absorbance read-out. inhibition, % at 15.5 µM. actives 0.75% (n = 360,000). AID 651718, 2012; in the data active = inhibition above about 4.5%;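 also: 0% = vehicle wells with enzyme and 100% = reference inhibitor wells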
PKA-R1A activ: activators of PKA-R1A holoenzyme, primary screen, biochemical, fluorescence polarization, Cy5-IP20, bovine R1A, mouse PKAc; PKA-R1A dissociation; scaled: DMSO 0%, 113 µM cGMP 100%; activation, % at 11.4 µM; actives 0.083% (n = 340,000);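 active = percent activation above the mean of all tested compounds plus 3 SD, cut at about 19% in these data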;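 also: higher means more PKAc released from R1A so a rise in polarization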
MsrA act: bovine MsrA enzyme activators, primary screen, biochemical, absorbance, HTS | actives 0.3% (n = 360,000) | purified bovine MsrA, absorbance read-out | activation, % at 10.6 µM | Methionine sulfoxide reductase A (Bos taurus); in the data active = activation above about 7.5%;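 also: 0% = vehicle and 100% = reference activator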
PKA-R2B act: activators of PKA-R2B holoenzyme, primary screen, biochemical, fluorescence polarization, Cy5-IP20, human; cAMP-dependent protein kinase catalytic subunit beta (Homo sapiens) + cAMP-dependent …; actives 0.079% (n = 340,000); activation, % at 11.4 µM; PKA-R2B holoenzyme dissociation; R2B truncated from residue 108, S112A mutant; 0% DMSO only, 100% 113 µM cGMP;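 active = activation above a cutoff set at the mean over all compounds plus 3 SD, cut at about 18% in these data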;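 also: higher means more holoenzyme dissociation and a rise in polarization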
Target sequence (P31323 whole entry, looked up, other chains not shown, the tested form may be a part): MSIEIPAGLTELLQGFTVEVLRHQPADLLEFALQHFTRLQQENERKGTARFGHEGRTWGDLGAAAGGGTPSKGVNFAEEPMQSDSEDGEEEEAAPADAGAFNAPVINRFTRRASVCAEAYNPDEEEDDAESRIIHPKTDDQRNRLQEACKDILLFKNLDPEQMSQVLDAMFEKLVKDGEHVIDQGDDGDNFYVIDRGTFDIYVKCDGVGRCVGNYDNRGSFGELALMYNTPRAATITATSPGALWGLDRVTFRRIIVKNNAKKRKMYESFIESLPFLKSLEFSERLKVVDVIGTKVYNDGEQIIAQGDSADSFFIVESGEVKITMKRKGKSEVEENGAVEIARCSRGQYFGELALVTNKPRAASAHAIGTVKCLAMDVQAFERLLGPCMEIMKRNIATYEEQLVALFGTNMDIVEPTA
Mot1 SUMO dose: growth restoration of Mot1-301 yeast on galactose, dose response, SUMO pathway inhibitor project, whole organism, S. cerevisiae, ATP luminescence, cherry-picked samples; 2,300 tested, under 10 active; shares compounds with SUMO Mot1 rescue; S. cerevisiae Mot1-301 galactose growth, 24 h; -100 = growth of slx-deleted rescue strain; growth activity, percent, % at 42 µM;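 active = Signal drops as the depositor expects, and the fitted half-maximal dose is no more than ten times the top valid tested dose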;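 also: more negative values mean stronger growth rescue toward the control strain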
* = called active by the depositor; [ ] = dose if it differs, or a comment. This is a sample that favours compounds with a hit; in the whole collection about 2% have one here.

For Nc1ccc(Nc2ccc([N+](=O)[O-])cc2[N+](=O)[O-])cc1 the results were SUMO Mot1 rescue 11.0, MsrA inh 3.8, PKA-R1A activ -14.8, MsrA act -1.7 and PKA-R2B act 2.5.
CCn1c(SCC(=O)Nc2cc(C)on2)nnc1-c1ccco1 was read as SUMO Mot1 rescue -7.2, MsrA inh 0.3, PKA-R1A activ 4.9, MsrA act -1.2 and PKA-R2B act -4.0.
`Cc1cc(C)n(-c2ccc(-n3ccnc3)nn2)n1` gave SUMO Mot1 rescue -0.5, MsrA inh -0.5, PKA-R1A activ 16.1, MsrA act -0.7 and PKA-R2B act -2.0.
Screening COc1ccc(-c2cc3ccccc3oc2=O)cc1 returned SUMO Mot1 rescue 49.9, MsrA inh 1.4, PKA-R1A activ 8.1, MsrA act -3.3 and PKA-R2B act 1.2.
Screening O=C(COC(=O)C1CC(=O)N(Cc2ccccc2)C1)Nc1ccccc1F (stereo unspecified) returned SUMO Mot1 rescue 543.8*, MsrA inh 1.1, PKA-R1A activ 1.7, MsrA act -3.9, PKA-R2B act -7.8 and Mot1 SUMO dose -0.2[21 µM].
FC(F)(F)c1nc2ccccc2n2c(-c3ccc(Cl)cc3Cl)nnc12 was read as SUMO Mot1 rescue active, MsrA inh 0.9, PKA-R1A activ -2.4, MsrA act -9.6, PKA-R2B act -9.3 and Mot1 SUMO dose -0.4.
For COc1ccc(C2CC(=O)C(c3ccc([N+](=O)[O-])cc3)=CN2Cc2ccccc2)cc1 (stereo unspecified) the results were MsrA inh 4.4.
Screening OC(COCc1cccs1)CN1CCCCCC1 (stereo unspecified) returned SUMO Mot1 rescue active, MsrA inh -1.0, PKA-R1A activ -0.4, MsrA act -12.1, PKA-R2B act -10.8 and Mot1 SUMO dose -0.2.
CC(=O)Nc1ccc(OCCCNC(=O)c2c(-c3ccccc3)noc2C)cc1 was read as SUMO Mot1 rescue 7.7, MsrA inh -0.3, PKA-R1A activ -5.3, MsrA act -6.8 and PKA-R2B act -2.3.
O=C(COc1ccc(-n2cnnn2)cc1)NCCc1ccc(F)cc1 was read as SUMO Mot1 rescue active, MsrA inh -1.7, PKA-R1A activ -1.7, MsrA act -1.1, PKA-R2B act 0.9 and Mot1 SUMO dose -0.5.
`O=C(Nc1ncccn1)c1ccc(C(F)(F)F)cc1` gave SUMO Mot1 rescue 437.7*, MsrA inh -1.3, PKA-R1A activ -16.5, MsrA act -4.9, PKA-R2B act -3.9 and Mot1 SUMO dose -0.9.
For O=C(c1cc(N2C(=O)C3C4CCC(C4)C3C2=O)ccc1Cl)N1CCN(c2ccccc2)CC1 (stereo unspecified) the results were SUMO Mot1 rescue active, MsrA inh -0.7, PKA-R1A activ -3.8, MsrA act -3.6, PKA-R2B act -6.5 and Mot1 SUMO dose 0.8.
`CCN(C1CCCCC1)S(=O)(=O)CCNC(=O)c1ccc(OC)cc1` gave MsrA inh 0.7, PKA-R1A activ 2.2, MsrA act -4.2 and PKA-R2B act -1.9.
CC(C)C[C@H]1COc2ccc(Cl)cc2S(=O)(=O)N1 was read as MsrA inh -0.5.
CCCCS(=O)(=O)N1CCN(C(=O)C(=O)c2cccc(C(F)(F)F)c2)CC1 was read as MsrA inh 0.3.
Screening CNC(=O)COC(=O)c1cc(-c2ccco2)nc2ccccc12 returned SUMO Mot1 rescue active, MsrA inh 2.0, PKA-R1A activ 1.8, MsrA act -3.4, PKA-R2B act -5.1 and Mot1 SUMO dose -0.1.
Screening Cc1ccc(NC(=O)Cn2nnc(C(=O)NCc3ccc4c(c3)OCO4)c2N)cc1 returned SUMO Mot1 rescue 549.8*, MsrA inh 0.9, PKA-R1A activ 12.4, MsrA act -12.0, PKA-R2B act 10.0 and Mot1 SUMO dose 0.1.
CCOC(=O)c1cnc2oc3ccccc3n2c1=O was read as SUMO Mot1 rescue active, MsrA inh -0.9, PKA-R1A activ -2.1, MsrA act -1.7, PKA-R2B act -4.2 and Mot1 SUMO dose 0.5.
Screening C=CCNc1nnc(SC2CC(=O)N(c3ccc(OCCC)cc3)C2=O)s1 (stereo unspecified) returned SUMO Mot1 rescue active, MsrA inh -0.4, PKA-R1A activ 0.3, MsrA act -8.1, PKA-R2B act -7.9 and Mot1 SUMO dose -1.8.
CC(=O)Nc1cccc(C(=O)OCC(=O)NCc2ccc(F)cc2)c1 was read as SUMO Mot1 rescue 453.4*, MsrA inh -0.4, PKA-R1A activ 8.1, MsrA act -1.9, PKA-R2B act -2.8 and Mot1 SUMO dose 0.0.
Screening C/C(=C\C(=O)N1CCc2ccccc21)C(=O)O returned SUMO Mot1 rescue 587.4*, MsrA inh -0.1, PKA-R1A activ 5.8, MsrA act -1.5, PKA-R2B act -9.3 and Mot1 SUMO dose 1.6.
Screening CC1Cc2ccccc2N1C(=O)Cn1c(=O)cc(O)c2ccccc21 (stereo unspecified) returned SUMO Mot1 rescue 636.2*, MsrA inh -0.4, PKA-R1A activ -2.1, MsrA act -0.5, PKA-R2B act 4.9 and Mot1 SUMO dose 0.1.
COc1ccc(CN2C[C@@]3(O)CC[C@@H](O)[C@@H](OC)[C@@H]3[C@@]2(C)[C@H](O)CC=C(C)C)cc1 was read as MsrA inh -0.2.
For CCC(C)NC(=O)CSc1nc2c(sc(=S)n2-c2cc(Cl)ccc2OC)c(=O)[nH]1 (stereo unspecified) the results were SUMO Mot1 rescue 14.9, MsrA inh 1.7, PKA-R1A activ 3.2, MsrA act 0.1 and PKA-R2B act -1.2.
For CCCCc1c(-c2ccccc2OC)ncn1Cc1cccc(OC)c1 the results were MsrA inh 0.2.
Screening COC(=O)c1cc(=O)nc(NN=Cc2ccccc2O)s1 returned MsrA inh 0.6.
For CCn1cc(/C=C(\NC(=O)c2cc(OC)c(OC)c(OC)c2)C(=O)NCCCN2CCOCC2)c2ccccc21 the results were SUMO Mot1 rescue -3.6, MsrA inh 1.8, PKA-R1A activ 3.2, MsrA act -2.1 and PKA-R2B act -6.9.
CCOc1ccc(CN(C)C(C)C(=O)NCc2ccccc2)cc1 (stereo unspecified) was read as SUMO Mot1 rescue 400.8*, MsrA inh 0.8, PKA-R1A activ -11.4, MsrA act -1.6, PKA-R2B act 1.6 and Mot1 SUMO dose -0.5.
`Cc1ccc(-c2cc(C(=O)N3CCCC3)no2)cc1` gave SUMO Mot1 rescue 29.1, MsrA inh -0.3, PKA-R1A activ 7.7, MsrA act -6.3 and PKA-R2B act 1.3.
Screening NC(=O)c1ccsc1NC(=O)COC(=O)/C=C/c1ccccc1 returned SUMO Mot1 rescue 7.8, MsrA inh 1.2, PKA-R1A activ -5.1, MsrA act -2.9 and PKA-R2B act -3.8.
